In one assay the target is Albumin (Bos taurus) (UniProt P02769). The experiment in a line: compounds binding labelled BSA control protein – biochemical, small-molecule microarray, Alexa647 label, 635/667 nm fluorescence, artefact control for SMM control protein annotation, profiling panel (AID 1118).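 Further: score merges 667 nm emission intensity and signal-to-noise per printed compound spot.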 The note with it: BSA-A647 binding, fluorescence 635 nm, higher = more signal.
Assay [1] is described as follows: probe aXIP binding to arrayed compounds – biochemical, NeuroSMM set, 635/667 nm fluorescence, primary screen (AID 1119).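 Further: probe is the protein aXip251-270 applied at 1 µg/mL to compound-printed slides; binding of probe to printed compounds measured as 667 nm fluorescence plus signal to noise.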 The note with it: small-molecule microarray, higher = more signal, called active from +8 up or from −8 down.
Assay [2] can be described thus: probe aNOTCH3 binding on compound microarray – biochemical, small-molecule microarray, 635/667 nm fluorescence, primary screen (AID 1120).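 Further: probe is a biotin-tagged antibody raised against NOTCH3 rather than NOTCH3 protein; score merges spot fluorescence near 667 nm with spot signal to noise.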 To be noted: higher = more signal.
Assay [3] in a line: probe aNOTCH2 binding on compound microarray – biochemical, small-molecule microarray, 635/667 nm fluorescence, primary screen (AID 1121).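 Further: score merges feature fluorescence read at 667 nm with its signal to noise.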 The note with it: higher = more signal.
The target of assay [4] is Carbonic anhydrase 2 (Homo sapiens) (UniProt P00918). Description: compounds binding carbonic anhydrase 2 – biochemical, small-molecule microarray, Alexa647-labelled CAII, profiling panel (AID 1122). To be noted: CAII-A647 binding fluorescence, higher = more signal.
A short description of assay [5]: COS7 lysate on small-molecule microarray, probe aHis, 635 nm (AID 1123).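 Further: z-score combines 667nm fluorescence intensity with signal-to-noise per printed compound spot.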 To be noted: COS7 cell lysate, fluorescence, higher = more signal.
The nature of assay [6]: probe aLAP1 signal on lysate-treated microarray – cell lysate, small-molecule microarray, COS7 lysate, primary screen (AID 1124).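 Further: lysate comes from COS7 cells expressing LAP1 and is applied at 0.3 µg/mL; score merges spot fluorescence near 667 nm with signal-to-noise over triplicate slides.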 To be noted: probe aLAP1, fluorescence, higher = more signal.
A further assay deals with Sam68 (KHDRBS1). Description: compounds binding KHDRBS1 protein – biochemical, small-molecule microarray, 635 nm fluorescence, primary screen (AID 1125).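 Further: score merges 667 nm channel intensity with signal to noise over triplicate slides.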 To be noted: higher = more signal.
Assay [7] relates to Chordin-like protein 2 (CHRDL2). Description: compounds binding chordin-like 2 – biochemical, small-molecule microarray, 635 nm fluorescence, primary screen (AID 1126).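 Further: printed compound slides probed with Chrdl2 protein at 4 µg/mL for 1 h at 4 C; score merges 667 nm emission intensity with signal to noise over three replicate slides.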 The note with it: fluorescence 635 nm, higher = more signal.
In assay [8] the target is Concanavalin-A (Canavalia ensiformis) (UniProt P02866). Description: compounds binding concanavalin A lectin – biochemical, small-molecule microarray, Alexa647 label, 635 nm, artefact control for SMM control protein annotation, primary screen (AID 1127).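 Further: z combines 667 nm emission intensity with signal-to-noise across three replicate slides.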 The note with it: ConA-A647 binding fluorescence, higher = more signal.
Assay [9] is described as follows: compounds binding Alexa647 anti-His antibody – biochemical, small-molecule microarray, 635 nm fluorescence, artefact control for SMM control protein annotation, primary screen (AID 1128).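 Further: score merges feature fluorescence with signal-to-noise for each printed compound spot.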 To be noted: higher = more signal.
The test system of assay [10] is Human papillomavirus type 1a E7 protein (residues 1-88). The experiment in a line: HPV1a E7 small-molecule binders, primary screen, biochemical, small-molecule microarray, residues 1-88, 635 nm (AID 1129). The note with it: small-molecule microarray binding, fluorescence 635 nm; higher = more signal.
In assay [11] the target is Focal adhesion kinase 1 (Homo sapiens) (UniProt Q05397). Description: PTK2 protein binding on printed compound slides – biochemical, small-molecule microarray, 635/667 nm fluorescence, BSA, DTT, primary screen (AID 1130).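 Further: composite of spot emission at 667 nm and signal to noise over triplicate slides.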 The note with it: 635 nm fluorescence, higher = more signal.
In assay [12] the test system is Fibrinogen (Alexa647-labelled). The experiment in a line: Alexa647-fibrinogen binding to printed small molecules – biochemical, small-molecule microarray, 635/667 nm fluorescence, artefact control for SMM control-protein annotation, profiling panel (AID 1131).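 Further: z-score merges 667 nm fluorescence with per-spot signal-to-noise over triplicate slides.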 The note with it: fibrinogen-A647 binding fluorescence, higher = more signal.
The target of assay [13] is Follistatin (Homo sapiens) (UniProt P19883). Description: FST protein binding to printed compounds – biochemical, small-molecule microarray, 635/667 nm fluorescence, primary screen (AID 1132). The note with it: 635 nm fluorescence, higher = more signal.
In assay [14] the target is Fibroblast growth factor 2 (Homo sapiens) (UniProt P09038). Description: basic fibroblast growth factor binding to printed compounds – biochemical, small-molecule microarray, 635/667 nm fluorescence, primary screen (AID 1133). The note with it: FGF2, fluorescence 635/667, higher = more signal.
A short description of assay [15]: JC-1 mitochondrial potential readout, lung cancer cells – cell-based, A549, JC-1 fluorescence, basal, 24 h, 100 nL, profiling panel (AID 1138).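 Further: A549 lung adenocarcinoma cells under basal conditions with no added stimulus; test concentration not given here.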 To be noted: higher = more signal.
For another assay, the system named is Lefty1. Description: Lefty1 protein binding to printed compounds – biochemical, small-molecule microarray, 635/667 nm fluorescence, primary screen (AID 1139). To be noted: fluorescence 635/667, higher = more signal.
Assay [16] deals with wheat germ agglutinin (Triticum aestivum), Alexa647-labelled. The experiment in a line: Alexa647-WGA lectin binding to printed small molecules – biochemical, small-molecule microarray, 635/667 nm fluorescence, artefact control for SMM control-protein annotation, profiling panel (AID 1140).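 Further: score merges 667 nm feature emission with signal to noise over triplicate slides.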 To be noted: WGA-A647 binding, 635 nm fluorescence, higher = more signal.
In assay [17] the target is Luciferin 4-monooxygenase (Photinus pyralis) (UniProt P08659). The experiment in a line: inhibition of purified Photinus pyralis luciferase – biochemical, luminescence, purified enzyme, 2006 set, primary screen (AID 1141).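 Further: cell-free assay with purified firefly luciferase at 100 ng per well in PBS; test concentration not given here.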 To be noted: purified firefly luciferase, SteadyGlo luminescence, 30 min; higher = more signal, called active from +8 up or from −8 down.

Calls of active or inactive are those of the source.

These results are taken from PubChem BioAssay.

Chain of Albumin (Bos taurus) (P02769 whole entry, looked up): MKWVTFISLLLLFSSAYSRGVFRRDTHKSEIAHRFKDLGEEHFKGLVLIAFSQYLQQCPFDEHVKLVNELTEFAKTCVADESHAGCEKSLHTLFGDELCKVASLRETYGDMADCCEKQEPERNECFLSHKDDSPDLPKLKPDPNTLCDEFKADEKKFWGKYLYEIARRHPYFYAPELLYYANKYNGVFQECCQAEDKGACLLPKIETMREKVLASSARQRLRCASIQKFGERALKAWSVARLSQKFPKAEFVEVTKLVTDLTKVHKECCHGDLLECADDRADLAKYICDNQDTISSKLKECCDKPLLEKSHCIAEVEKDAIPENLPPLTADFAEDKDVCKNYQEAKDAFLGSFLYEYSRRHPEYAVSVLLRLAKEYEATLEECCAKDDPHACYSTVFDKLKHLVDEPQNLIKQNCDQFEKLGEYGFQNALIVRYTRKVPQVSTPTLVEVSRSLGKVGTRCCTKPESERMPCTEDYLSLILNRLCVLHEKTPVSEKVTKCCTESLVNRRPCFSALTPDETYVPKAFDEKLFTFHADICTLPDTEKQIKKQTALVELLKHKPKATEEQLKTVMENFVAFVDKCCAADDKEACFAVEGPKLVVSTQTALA
Chain of Follistatin (Homo sapiens) (P19883 whole entry, looked up): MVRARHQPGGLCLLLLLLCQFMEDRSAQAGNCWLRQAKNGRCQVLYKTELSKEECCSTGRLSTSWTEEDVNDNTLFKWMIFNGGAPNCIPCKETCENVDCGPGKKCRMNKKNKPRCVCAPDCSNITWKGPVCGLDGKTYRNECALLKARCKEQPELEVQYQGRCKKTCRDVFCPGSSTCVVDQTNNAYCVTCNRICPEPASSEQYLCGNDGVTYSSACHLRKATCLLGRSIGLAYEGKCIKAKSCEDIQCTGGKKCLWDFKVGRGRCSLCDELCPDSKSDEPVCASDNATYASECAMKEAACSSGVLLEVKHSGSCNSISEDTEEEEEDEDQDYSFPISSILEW
Chain of Focal adhesion kinase 1 (Homo sapiens) (Q05397 whole entry, looked up): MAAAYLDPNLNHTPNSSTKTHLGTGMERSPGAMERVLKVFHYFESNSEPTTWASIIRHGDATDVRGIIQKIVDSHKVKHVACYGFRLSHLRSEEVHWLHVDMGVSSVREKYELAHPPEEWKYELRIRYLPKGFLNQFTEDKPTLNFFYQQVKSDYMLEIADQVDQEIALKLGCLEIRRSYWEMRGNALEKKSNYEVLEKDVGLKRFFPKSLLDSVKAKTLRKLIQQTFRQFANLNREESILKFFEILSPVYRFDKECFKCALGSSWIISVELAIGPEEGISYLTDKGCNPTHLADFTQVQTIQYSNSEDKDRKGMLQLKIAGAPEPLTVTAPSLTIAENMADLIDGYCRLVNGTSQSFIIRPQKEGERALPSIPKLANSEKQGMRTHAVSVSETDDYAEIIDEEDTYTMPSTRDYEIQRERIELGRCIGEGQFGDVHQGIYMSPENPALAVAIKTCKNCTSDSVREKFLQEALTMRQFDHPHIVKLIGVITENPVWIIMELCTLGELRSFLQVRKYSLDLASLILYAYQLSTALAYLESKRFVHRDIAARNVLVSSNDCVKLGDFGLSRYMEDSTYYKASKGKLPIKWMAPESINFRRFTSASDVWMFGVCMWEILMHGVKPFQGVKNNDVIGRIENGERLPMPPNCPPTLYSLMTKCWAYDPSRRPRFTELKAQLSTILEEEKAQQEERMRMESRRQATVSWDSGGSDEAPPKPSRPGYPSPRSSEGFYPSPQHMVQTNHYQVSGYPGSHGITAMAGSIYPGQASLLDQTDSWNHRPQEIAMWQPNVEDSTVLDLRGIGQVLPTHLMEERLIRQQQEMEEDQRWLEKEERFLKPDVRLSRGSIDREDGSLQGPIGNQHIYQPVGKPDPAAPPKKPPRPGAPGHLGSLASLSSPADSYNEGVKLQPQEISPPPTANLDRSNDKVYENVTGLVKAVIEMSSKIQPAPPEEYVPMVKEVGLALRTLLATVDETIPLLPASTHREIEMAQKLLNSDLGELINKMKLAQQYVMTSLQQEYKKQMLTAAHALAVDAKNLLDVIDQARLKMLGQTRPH
Chain of Luciferin 4-monooxygenase (Photinus pyralis) (P08659 whole entry, looked up): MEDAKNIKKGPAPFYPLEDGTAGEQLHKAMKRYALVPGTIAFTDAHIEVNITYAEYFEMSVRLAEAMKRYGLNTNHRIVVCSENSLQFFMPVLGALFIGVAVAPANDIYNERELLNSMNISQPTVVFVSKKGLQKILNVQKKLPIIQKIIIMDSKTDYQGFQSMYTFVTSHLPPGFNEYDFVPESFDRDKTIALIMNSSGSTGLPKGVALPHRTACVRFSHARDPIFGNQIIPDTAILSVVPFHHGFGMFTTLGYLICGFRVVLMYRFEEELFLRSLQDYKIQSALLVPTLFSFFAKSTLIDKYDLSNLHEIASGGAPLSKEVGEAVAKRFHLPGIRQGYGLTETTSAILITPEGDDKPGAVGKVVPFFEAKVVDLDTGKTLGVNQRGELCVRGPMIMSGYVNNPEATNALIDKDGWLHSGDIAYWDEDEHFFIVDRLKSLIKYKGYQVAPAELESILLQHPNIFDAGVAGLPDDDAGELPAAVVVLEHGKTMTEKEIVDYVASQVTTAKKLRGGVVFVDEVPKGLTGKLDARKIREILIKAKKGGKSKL
Chain of Concanavalin-A (Canavalia ensiformis) (P02866 whole entry, looked up): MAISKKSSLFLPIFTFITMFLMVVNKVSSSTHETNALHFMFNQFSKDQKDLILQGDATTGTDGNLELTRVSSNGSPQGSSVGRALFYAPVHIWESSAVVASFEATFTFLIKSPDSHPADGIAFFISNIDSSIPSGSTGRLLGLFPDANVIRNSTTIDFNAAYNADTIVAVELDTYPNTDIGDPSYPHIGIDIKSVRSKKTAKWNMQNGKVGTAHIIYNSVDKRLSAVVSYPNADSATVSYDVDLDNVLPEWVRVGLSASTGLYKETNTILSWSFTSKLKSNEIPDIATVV
Chain of Fibroblast growth factor 2 (Homo sapiens) (P09038 whole entry, looked up): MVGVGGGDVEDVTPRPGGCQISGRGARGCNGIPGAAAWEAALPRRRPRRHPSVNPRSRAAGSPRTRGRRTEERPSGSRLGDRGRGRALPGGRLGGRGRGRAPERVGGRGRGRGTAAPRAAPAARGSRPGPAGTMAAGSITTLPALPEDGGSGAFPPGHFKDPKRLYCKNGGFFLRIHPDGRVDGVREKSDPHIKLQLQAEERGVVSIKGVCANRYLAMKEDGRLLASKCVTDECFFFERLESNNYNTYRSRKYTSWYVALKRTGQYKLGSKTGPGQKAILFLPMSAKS

Regarding `[N-]=[N+]=Nc1ccccc1C[C@]1(C(=O)O)N=C(c2ccc(OCCCO)cc2)O[C@H]1c1ccccc1`, the composite z-score was 0.784 with Albumin (Bos taurus); -0.0316 in assay [2]; -0.121 in assay [3]; 0.601 in assay [4]; 2.58 in assay [5]; 0.266 in assay [6]. The composite z-score in the assay on Sam68 (KHDRBS1) was 0.822; in assay [7] it was -1.09; in assay [8], 0.552; in [9] it was 0.133; in [10], 0.612; in assay [11], -0.0641. Moreover, the composite z-score in assay [12] is 0.282; in assay [13] it was 0.968; in [14], -0.619; in the assay on Lefty1, -0.605; in [16] it was 0.801. The composite Z-score in [1] was 0.0778 (inactive). The results for the z-score in assay [15] and in assay [17] were 0.12 and -3.91 (inactive), respectively.
Consider `COCCOC(=O)N1C(=O)[C@@]2(c3ccccc31)[C@H](c1ccc(OCCO)cc1)N1[C@H](c3ccccc3)[C@H](c3ccccc3)OC(=O)[C@H]1[C@@H]2C(=O)N1CCCCCCC1`, for which the composite z-score stood at 0.915 in the assay with Albumin (Bos taurus); 2.31 in [2]; 1.18 in [3]; 1.08 in [4]; 5.33 in [5]; 1.22 in assay [6]. The composite z-score was 1.35 in the assay on Sam68 (KHDRBS1); 1.7 in [7]; 1.24 in assay [8]; 3.91 in assay [9]; 1.37 in [10]; 4.76 in assay [11]. In addition, the composite z-score in assay [12] was determined as 0.995; in assay [13], 1.55; in assay [14] it was 1.99; with Lefty1, 1.92; in assay [16] it was 1.76. Further, the composite Z-score in assay [1] is 7.84 (inactive). For the same molecule, the z-score in [15] was -1.75; in assay [17] it was -0.659 (inactive).
Consider `C=CCNC(=O)[C@H]1[C@@H]2C(=O)O[C@@H](c3ccccc3)[C@@H](c3ccccc3)N2[C@@H](c2ccc(OCCO)cc2)[C@]12C(=O)N(C(=O)OCCOC)c1ccc(C#Cc3ccc(OC)cc3)cc12`, for which the composite z-score with Albumin (Bos taurus) was 0.358; in assay [2] it was 0.154; in assay [3], -0.0995; in [4] it was 0.447; in assay [5] it was 0.656; in assay [6], 0.636. The composite z-score in the assay with Sam68 (KHDRBS1) was 1.3; in assay [7], 0.302; in [8], 1.09; in [9], 1.25; in assay [10], 1.15; in assay [11], 0.0069. Besides, the composite z-score in [12] was 0.904; in assay [13], 1.22; in [14], 0.714; in the assay on Lefty1 it was 0.544; in [16] it was 0.719. Also, in assay [1], the composite Z-score was -0.292 (inactive). For the same molecule, the z-score in assay [15] was -1.59; in [17], -1.51 (inactive).
With `C=CCN1C(=O)[C@@]2(O[C@@H](CCO)[C@H]([Si](C)(C)c3ccc(OC)cc3)[C@H]2C)c2cc(N3CCOC3=O)ccc21`, the composite z-score in the assay with Albumin (Bos taurus) was 0.729; in assay [2], -0.0647; in [3], -0.127; in assay [4] it was 0.483; in [5] it was -0.617; in [6], 0.155. In addition, the composite z-score with Sam68 (KHDRBS1) is 0.329; in assay [7], -0.403; in assay [8] it was 0.993; in assay [9] it was 2.38; in assay [10] it was 1.15; in assay [11], 0.246. Besides, the composite z-score in [12] is 0.768; in assay [13], -0.354; in [14], -0.25; in the assay with Lefty1 it was 0.0949; in [16] it was 0.486. Moreover, the composite Z-score in assay [1] was 0.0117 (inactive). Further, the z-score in [15] is -0.658; in assay [17] it was -1.03 (inactive).
As for `CCOC(=O)C1=CCC(c2ccccc2)N(S(=O)(=O)c2ccc([N+](=O)[O-])cc2)C1` (stereo not given), the composite z-score was 0.193 in the assay with Albumin (Bos taurus); -0.0077 in [2]; -0.108 in [3]; 0.0862 in [4]; 1.07 in assay [5]; 0.173 in assay [6]. Further, the composite z-score in the assay on Sam68 (KHDRBS1) is 0.439; in assay [7] it was 0.0332; in assay [8], -0.104; in assay [9] it was 0.927; in [10], 1.12; in [11], 0.2. Further, the composite z-score was -0.773 in assay [12]; 0.0227 in assay [13]; -0.169 in [14]; -0.111 in the assay with Lefty1; 0.599 in [16]. Further, in assay [1], the composite Z-score was -0.275 (inactive). Further, the z-score in assay [15] is 0.0562; in assay [17] it was 0.864 (inactive).
